Where “and” joins values, the source holds several entries; their conditions need not be identical. Identical values can stand only once. About 4,400 (1.3%) of roughly 330,000 compounds were called active.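 How the source made its calls: active means growth inhibition of the mutant yeast at or above 50%; inactive means the rest.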 This excerpt belongs to a sample that is enriched for actives.
Assay: growth inhibitors of tim23-1 mutant yeast, primary screen, luminescence, uHTS (AID 463212);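 further: temperature-sensitive mutant grown at 25 °C; plate controls were DMSO-treated mutant yeast for no effect and medium wells lacking yeast for full effect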
Conditions: S. cerevisiae tim23-1 growth, BacTiter-Glo luminescence, 24 h; at 20 µM; active compounds read high
With Cc1ccc(-c2cc(C(=O)N3CCc4ccccc4C3)no2)cc1 the inhibition was 15.5% (inactive).
In the case of Cc1ccc2c(c1)c1ncnc(N3CCc4ccccc4C3)c1n2C, the inhibition is reported as 51% (active).
For CC1CN(C(=O)c2cc(COc3c(F)cccc3F)on2)CCN1C (configuration not stated), the inhibition was 8.91% (inactive).
In the case of CCOc1ccc(C(C)NC(=O)CN2C(=O)NC3(CCCCC3)C2=O)cc1OCC (configuration not stated), the inhibition is reported as 7.68% (inactive).
With CCOc1ccccc1Oc1cn[nH]c1-c1ccc(OC)cc1O the inhibition was -69.3% (inactive).
For NS(=O)(=O)c1ccc(CCNS(=O)(=O)c2cccc3cccnc23)cc1, the inhibition was 11.4% (inactive).
For O=C(Oc1cccc(O)c1)C1CCCCC1, the inhibition was 25.1% (inactive).
With O=C(/C=C/c1ccc(Cl)c([N+](=O)[O-])c1)c1cccnc1 the inhibition was 80.7% (active).
In the case of N#CC(Cc1cc2ccccc2n1S(=O)(=O)c1ccccc1)OCc1ccccc1 (configuration not stated), the inhibition is reported as 30.3% (inactive).
With CCOC(=O)c1cc2c(=O)n3ccccc3nc2n(CC(C)C)c1=NC(=O)c1c(-c2c(F)cccc2Cl)noc1C the inhibition was 28.6% (inactive).
For S=C(NNC(=S)NC1CC2CCC1C2)NC1CC2C=CC1C2 (configuration not stated), the inhibition was 13.8% (inactive).
In the case of O=C(CNC(=O)c1ccc(-c2ccccc2)cc1)OCc1ccc(Cl)cc1, the inhibition is reported as -7.6% (inactive).
With Cc1ccc(NC(=O)c2cc(-c3ccccc3O)n[nH]2)cc1C the inhibition was -2.65% (inactive).
In the case of O=C(O)c1cccc(NC(=S)N/N=C/c2c[nH]c3ccccc23)c1, the inhibition is reported as 7.37% (inactive).
For CC1Sc2ccc(C(=O)NCc3ccccc3Cl)cc2NC1=O (configuration not stated), the inhibition was 9.69% (inactive).
For CC(C)Cn1c(N)c(C(=O)NCc2cccs2)c2nc3ccccc3nc21, the inhibition was 59.9% (active).
For CCCc1nc2c(c(=O)c3ccccc3n2C)c(=O)n1C1CCCCCC1, the inhibition was 59.8% (active).
For COc1ccc(-c2sc3ccccc3c2-c2ccc(OCCN3CCOCC3)cc2)cc1, the inhibition was 28% (inactive).
With COc1cc(/C=C(\C#N)c2nc3ccccc3[nH]2)ccc1O the inhibition was 56.4% (active).
In the case of CCCCn1c(=S)[nH]c2ccccc2c1=O, the inhibition is reported as 43.6% (inactive).
In the case of CSC(=S)N/N=C/c1c[nH]c2ccccc12, the inhibition is reported as 63.2% (active).
For Cc1ccc2nc(SCC(=O)N3CC(C)OC(C)C3)nc(=O)n2c1 (configuration not stated), the inhibition was 10.2% (inactive).
In the case of CC(C)(C)OC(=O)NCCCC1=CC2=CC(=O)C(C)(OC(=O)c3ccco3)C(=O)C2=CO1 (configuration not stated), the inhibition is reported as 13.3% (inactive).
In the case of COc1cc(/C=N/NC(=O)CNC(=O)c2ccncc2)ccc1OC(C)=O, the inhibition is reported as -0.262% (inactive).
For CCOc1cc(/C=C2\SC(N3CCCCC3)=NC2=O)ccc1O, the inhibition was 38.3% (inactive).
For Cc1ccc(CS(=O)(=O)c2ncc(Cl)c(C(=O)Nc3nnc(C)s3)n2)cc1, the inhibition was 18.2% (inactive).
In the case of CC(=O)c1c(C)[nH]c(C(=O)CN2C(=O)NC(C)(C)C2=O)c1C, the inhibition is reported as -12.9% (inactive).
For O=C1C(=O)N(CC2COc3ccccc3O2)c2ccccc21 (configuration not stated), the inhibition was 72.4% (active).
With CCOc1cc(NC(=O)Nc2ccccc2)c(OCC)cc1NC(=O)CC the inhibition was 7.41% (inactive).
In the case of COc1cnc(-c2ccccn2)nc1Oc1ccc(C(C)(C)C)cc1, the inhibition is reported as 41.2% (inactive).
For Nc1nonc1-n1nnc(C(=O)N/N=C/c2c[nH]c3ccccc23)c1-c1ccccc1, the inhibition was 14.8% (inactive).
With O=C(Nc1ccc(S(=O)(=O)Nc2ccccn2)cc1)c1ccccc1 the inhibition was -13.7% (inactive).
In the case of CN(CC(=O)Nc1ccccc1C(F)(F)F)C(=O)Cc1ccccc1F, the inhibition is reported as 14.9% (inactive).
For CC1CCC2(CC1)NC(=O)N(Cc1nnc(-c3cccs3)o1)C2=O (configuration not stated), the inhibition was 8.03% (inactive).
For N/C(Cc1ccc([N+](=O)[O-])cc1)=N\OC(=O)C1CCCCC1, the inhibition was 58.8% (active).
In the case of COc1ccc(C2NC(=O)c3ccccc3N2)cc1 (configuration not stated), the inhibition is reported as 16.7% (inactive).
For CCCCCCc1cc2cc(-c3nnc(-c4ccccc4)o3)c(=O)oc2cc1O, the inhibition was 7.67% (inactive).
With O=C(COC(=O)c1ccc(Cl)nc1)NCc1ccc2c(c1)OCO2 the inhibition was 6.05% (inactive).
For CC(C)c1ccc(S(=O)(=O)N2CCN(C(C)C(=O)NC3CCCC3)CC2)cc1 (configuration not stated), the inhibition was 13.4% (inactive).
For O=C(O)c1cc(S(=O)(=O)N2CCCCCC2)c(Cl)cc1Cl, the inhibition was 8.13% (inactive).
With O=S(=O)(Nc1nccs1)c1ccc2c(c1)OCCO2 the inhibition was 12.7% (inactive).
In the case of Cc1ccc(S(=O)(=O)NC2CCCCCC2)cc1, the inhibition is reported as 51.4% (active).
With COc1ccc(NC(=O)NNC(=O)COc2cc(C)c(Cl)c(C)c2)c(OC)c1 the inhibition was -17.4% (inactive).
For O=C(NCc1ccc2c(c1)OCO2)c1c(O)nc2sccn2c1=O, the inhibition was 68.2% (active).
In the case of Cc1nc2sc(C(=O)c3ccccc3)c(N)c2c2c1CCCC2, the inhibition is reported as 51.8% (active).
In the case of COc1cc(C(=O)NCC(c2ccco2)N2CCCC2)ccc1OCc1ccccc1 (configuration not stated), the inhibition is reported as 2.02% (inactive).
In the case of CC1CCCC(C)N1C(=O)CN1CCN(c2nc(-c3ccc(F)cc3)cs2)CC1 (configuration not stated), the inhibition is reported as 52.8% (active).
With CC(C)[C@H](NC(=O)OCc1ccccc1)C(=O)OCc1ccccc1 the inhibition was 16% (inactive).
In the case of CCOCCCNC(=O)Cc1cc(=O)[nH]c(=O)[nH]1, the inhibition is reported as -8.09% (inactive).
For CCOC(=O)C1=C(C)N(C[C@@H]2CC[C@@H](Cc3ccc(-c4ccccc4)cc3)O2)C(=O)NC1c1ccc([N+](=O)[O-])cc1 (some centres not stated), the inhibition was 34.6% (inactive).
With Cc1cc(C)c(S(=O)(=O)c2ccccc2)c(OC(=O)c2c(F)cccc2Cl)n1 the inhibition was 64.7% (active).
For CNC(=O)c1nnc(Cc2ccc(Cl)cc2)o1, the inhibition was 13.1% (inactive).
With Cc1cccc(N2CCN(C(=O)c3cc4c(=O)[nH]c5ccccc5c4n3C)CC2)c1C the inhibition was 13% (inactive).
In the case of C#CCN1C(=O)C(O)(CC(=O)c2cc(OC)ccc2OC)c2ccccc21 (configuration not stated), the inhibition is reported as 30% (inactive).
For Cc1ccc(-n2cnc3ncnc(-c4ccccc4)c32)cc1, the inhibition was 15.5% (inactive).
With CCOc1ccccc1/C=c1\sc2nc(-c3ccco3)nn2c1=O the inhibition was 52.2% (active).
For NC(=S)c1ccc(C(N)=S)o1, the inhibition was -0.65% (inactive).
For O=C(Nc1ccc(NC(=O)c2cccs2)cn1)c1ccco1, the inhibition was 17.2% (inactive).
For COc1ccc(C(=O)Nc2ccccc2C(=O)N2CCN(c3ccccc3)CC2)cc1, the inhibition was 35.2% (inactive).
In the case of CCCn1c(=O)c(C(=O)Nc2cc(C)ccn2)c(O)c2ccccc21, the inhibition is reported as 13.4% (inactive).
In the case of O=C1Cc2ccccc2Sc2ccc(Cl)cc21, the inhibition is reported as 28.6% (inactive).
With CC(=O)C1=C(C)NC(=O)NC1c1ccc2c(c1)OCO2 (configuration not stated) the inhibition was 0.126% (inactive).
With O=C(O)CN(Cc1ccco1)S(=O)(=O)c1ccc(F)cc1 the inhibition was -1.65% (inactive).
In the case of COc1ccc(C(=O)Nc2cccc(NC(=O)c3ccc(OC)cc3OC)n2)c(OC)c1, the inhibition is reported as -26.2% (inactive).
For O=C(O)Cn1c(Cc2ccccc2)nc2ccccc21, the inhibition was -1.32% (inactive).
For CC(=O)Nc1ccc(N2C(=O)CC(Sc3nccc(C)n3)C2=O)cc1 (configuration not stated), the inhibition was 10.2% (inactive).
With CC(=O)Nc1ccc(S(=O)(=O)NC2(C(F)(F)F)C(=O)Nc3c2c(=O)[nH]c(=O)n3Cc2ccccc2)cc1 (configuration not stated) the inhibition was 3.06% (inactive).
For CCc1ccc(C2C(C#N)=C(N)N(N3CCOCC3)C3=C2C(=O)CC(C)(C)C3)s1 (configuration not stated), the inhibition was 5.14% (inactive).
In the case of O=C(NCC(=O)N(CC1CCCO1)C(C(=O)NC1CCCCC1)c1ccccc1)c1ccco1 (configuration not stated), the inhibition is reported as 14.7% (inactive).
With COc1ccc(Cl)cc1NC(=O)CN(C)C(=O)c1cc(-c2cccs2)nn1-c1ccccc1 the inhibition was 25.9% (inactive).
In the case of CC[C@]1(C(=O)OC)[C@H]2C(=O)N(Cc3ccccc3)C(=O)[C@H]2[C@H]2CN=C(SCc3ccc(C#N)cc3)N21, the inhibition is reported as 46.4% (inactive).
For O=C1c2ccccc2S(=O)(=O)N1CC(O)Cn1c2ccccc2c2ccccc21 (configuration not stated), the inhibition was 84.5% (active).
In the case of COc1ccc(CN(C)C(C)C(=O)NC2CCCc3ccccc32)cc1 (configuration not stated), the inhibition is reported as 24.3% (inactive).
With CCN(CC)CC(=O)Nc1sc2c(c1C(=O)c1ccccc1C)CCC2 the inhibition was 32.5% (inactive).
In the case of COc1ccc(C(=O)NC(=S)NC2CCCCC2)cc1, the inhibition is reported as 63.3% (active).
For CCOc1ccc(CCNC(=O)CCc2nnc3ccc(N4CCCC4)nn23)cc1OCC, the inhibition was 10.2% (inactive).
With COc1ccccc1NC(=O)c1ccc(N2CC3CC(C2)c2cccc(=O)n2C3)c(NC(=O)c2cccnc2)c1 (configuration not stated) the inhibition was -0.075% (inactive).
In the case of CCCCN(CCCC)CC(O)Cn1c2ccccc2c(=O)c2ccccc21 (configuration not stated), the inhibition is reported as 5.18% (inactive).
With O=c1c2ccccc2nc2n1C(CSCc1cccc(C(F)(F)F)c1)CS2 (configuration not stated) the inhibition was 14.7% (inactive).
In the case of CCN=c1sc(C(=O)Nc2ccccc2)c(C)n1CC, the inhibition is reported as -9.39% (inactive).
For Cc1cccc(/C(N)=N/OC(=O)c2ccccc2Cl)c1, the inhibition was 72.9% (active).
With C=CCn1c(P(C)(=O)O)nc2ccccc21 the inhibition was 5.79% (inactive) and -9.61% (inactive).
For CCc1ccc(Nc2n[n+](-c3ccccc3)c(-c3cccc(Cl)c3Cl)s2)cc1, the inhibition was 36.3% (inactive).
In the case of O=C(N/N=C/c1cccc2cccnc12)[C@H]1C[C@@H]1c1ccccc1, the inhibition is reported as 18.6% (inactive).
In the case of Cc1ccc(-c2cccc([C@H]3[C@@H]4C=CC[C@@H](C)[C@@H]4C(=O)N3Cc3ccccc3)c2)cc1, the inhibition is reported as 36.6% (inactive).
In the case of Cc1ccc(C(=O)O/N=C(\N)c2ccccn2)cc1Cl, the inhibition is reported as 6.93% (inactive).
With COCCOC(=O)C1=C(C)N=c2s/c(=C\c3cccs3)c(=O)n2C1c1cccs1 (configuration not stated) the inhibition was -11.4% (inactive).
For Cc1cc(C(=O)N/N=C\C(Br)=C\c2ccccc2)c(C)o1, the inhibition was 55.9% (active).
With COc1ccc2nc3n(c(=O)c2c1)-c1cc(C)ccc1C(=O)NC3Cc1ccc(O)cc1 (configuration not stated) the inhibition was -6.13% (inactive).
With COc1ccc(N2CCN(C(=O)/C(C#N)=C/c3ccccc3)CC2)cc1 the inhibition was 40.6% (inactive).
In the case of CSc1ccc(S(=O)(=O)NC2CCCCC2)cc1, the inhibition is reported as 31.1% (inactive).
For Cc1ccc2nc(N3CCN(C(=O)c4ccco4)CC3)sc2c1, the inhibition was 26.4% (inactive).
